Menin-MLL FL inh: inhibitors of human menin-MLL interaction, wild-type MLL peptide | FP activity change, % at 61.4 µM | Fluorescence polarization, fluorescein-MLL peptide displacement from menin | AID 1766 | 290,000 tested, under 10 active; active = well fitted curve in the direction sought with a large enough effect in the polarisation, not every such curve was filed as active; inconclusive = small, poorly fitted or top-dose-only effect, or effect the other way, or a change in a side signal; inactive = no such curve, though single readings can be large or run the other way; the % refers to the polarisation; also: % of control where 0% means no effect
PTAP TSG101 blk: blocks PTAP/TSG101 interaction to inhibit HIV-1 budding. Fluorescence polarization, FITC-PTAP peptide / Tsg101 binding. Potency, µM (doses to about 115 µM), for inactives: at the top dose activity change, negative = inhibition, hits mostly inhibitors. 340,000 tested, under 10 active. AID 493005; active = well fitted inhibition curve with a large enough effect in the main read-out, with a control signal flat, not every such curve was filed as active; inconclusive = small, poorly fitted or top-dose-only effect, or effect the other way, or a change in a side signal; inactive = no such curve, though single readings can be large or run the other way; also: potency is read from the fitted curve at half-maximal effect; % of control where 0% means no effect
Target sequence (Q99816 whole entry, looked up): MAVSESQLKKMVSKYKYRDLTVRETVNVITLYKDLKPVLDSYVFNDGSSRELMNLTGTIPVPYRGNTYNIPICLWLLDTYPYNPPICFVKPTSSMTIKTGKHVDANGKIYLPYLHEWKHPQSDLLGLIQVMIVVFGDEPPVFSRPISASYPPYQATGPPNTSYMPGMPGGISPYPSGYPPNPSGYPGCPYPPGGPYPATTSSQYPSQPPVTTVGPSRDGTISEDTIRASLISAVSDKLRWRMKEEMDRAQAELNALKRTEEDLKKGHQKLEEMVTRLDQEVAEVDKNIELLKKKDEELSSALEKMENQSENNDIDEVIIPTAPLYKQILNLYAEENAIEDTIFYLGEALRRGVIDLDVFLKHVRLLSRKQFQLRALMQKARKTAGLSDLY
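Compounds were pin-transferred onto Tsg101 binding domain (10 uM final) in HEPES pH 7.5 buffer, then FITC-PTAP peptide was added at 50 nM final. After 20 min at RT, polarization reported peptide displacement across a qHTS concentration series.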
CXXC DNA block: inhibitors of human MLL CXXC domain-DNA interaction; Potency, µM (highest dose often 115 µM), for inactives: top-dose activity change, negative = inhibition, usual class: inhibitors; Q03164; AID 2662; 0.037% of 290,000 active; MLL-CXXC / FITC-HOXA9 DNA fluorescence polarization; active = well fitted inhibition curve with a large enough effect in the polarisation, with a control signal flat, not every such curve was filed as active; inconclusive = small, poorly fitted or top-dose-only effect, or effect the other way, or a change in a side signal; inactive = no such curve, though single readings can be large or run the other way; the % refers to the polarisation; also: potency is read from the fitted curve at half-maximal effect
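Purified MLL-CXXC (added from a 7 uM solution) was preincubated 5 min at ambient with pinned compounds in 50 mM Tris-HCl pH 7.5, 50 mM NaCl, 1 mM DTT, 0.05% BSA. Fluorescein-labeled HOX-A9 DNA (50 nM solution) followed, 30 min, then polarization read.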
Menin-MLL TR inh: menin-MLL binding inhibition, Texas Red mutant peptide; AID 1768; 0.23% of 270,000 active; Potency, µM (titrated, usually from 61.6 µM), without a hit: top-dose FP activity change, negative = inhibition, usual class: inhibitors; Menin + Texas Red MLL mutant peptide, fluorescence polarization; active = well fitted inhibition curve with a large enough effect in the polarisation, with a control signal flat, not every such curve was filed as active; inconclusive = small, poorly fitted or top-dose-only effect, or effect the other way, or a change in a side signal; inactive = no such curve, though single readings can be large or run the other way; the % refers to the polarisation; also: potency is read from the fitted curve at half-maximal effect; % of control where 0% means no effect
B2AR arrestin: recruits beta-arrestin to the human beta2-adrenergic receptor | P07550 | beta-arrestin recruitment to beta2AR, cell-based reporter | Potency, µM (titrated, usually from 46.1 µM), for inactives: top-dose activation, hits mostly activators | 0.02% of 330,000 active; active = well fitted activation curve with a large enough effect; inconclusive = small, poorly fitted or top-dose-only effect;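 also: potency is read from the fitted curve at half-maximal effect; 0% = DMSO controls and full agonism = EC100 isoproterenol or metaproterenol; nearly all actives have a fitted effect of over 65% in size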
Chronic BCR inh: inhibitors of chronic active B-cell receptor signaling | ABC-DLBCL IkBa-CBG/CBR reporter, luminescence ratio, 4 h | Potency, µM (doses to about 46.1 µM), inactives show at the top dose activity change, negative = inhibition, hits mostly inhibitors | 0.05% of 340,000 active; active = well fitted inhibition curve with a large enough effect in the signal ratio, with a control signal flat, not every such curve was filed as active; inconclusive = small, poorly fitted or top-dose-only effect, or effect the other way, or a change in a side signal; the % refers to the signal ratio;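 also: potency is read from the fitted curve at half-maximal effect; plate controls were basal doxycycline-induced cells for no effect and cells given 10 µM MG132 for full effect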
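Doxycycline induced both beetle luciferases in TMD8 lymphoma cells; IKK-driven degradation limits the IkappaBalpha-fused green signal, while red luminescence normalises for cell number and nonspecific effects. Compounds tested up to 46 uM, 4 hrs.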
Starred values were filed as active, the others as inactive. The full list was thinned out, with hits kept by preference.

Screening S=c1nc2ccccc2c2nc(-c3ccccc3)[nH]n12 returned Menin-MLL FL inh 1, PTAP TSG101 blk -4%, CXXC DNA block 2%, Menin-MLL TR inh inconclusive, B2AR arrestin 4µM* and Chronic BCR inh inconclusive.
`COc1ccc(C[C@](C)(N)C(=O)O)cc1OC` gave PTAP TSG101 blk -1%, B2AR arrestin 0% and Chronic BCR inh 23µM*.
`C/C(=N\NC(=O)c1ccc2c(c1)OCCO2)c1ccccc1` gave Menin-MLL FL inh 1, PTAP TSG101 blk -2%, CXXC DNA block -8%, B2AR arrestin -1% and Chronic BCR inh inconclusive.
For Cc1ccc(S(=O)(=O)N2CCC(C(=O)Nc3nnc(COc4ccccc4)s3)CC2)cc1 the results were Menin-MLL FL inh 5, PTAP TSG101 blk -1%, CXXC DNA block -5%, Menin-MLL TR inh -10%, B2AR arrestin -4% and Chronic BCR inh 0%.
Screening O=C(O)c1cc(N=Nc2ccc(O)c(C(=O)O)c2)ccc1O returned Menin-MLL FL inh -7, CXXC DNA block -9% and Menin-MLL TR inh 40µM*.
CCCCCC1CCC(c2n[nH]c(=S)n2C)CC1 (configuration not stated) was read as Menin-MLL FL inh 4, PTAP TSG101 blk -3%, CXXC DNA block -3%, Menin-MLL TR inh inconclusive, B2AR arrestin 4µM* and Chronic BCR inh inconclusive.
`CC1(C)CC(NC(=O)c2ccccc2)CC(C)(C)N1` gave Menin-MLL FL inh -2, PTAP TSG101 blk -2%, CXXC DNA block -3%, Menin-MLL TR inh 13%, B2AR arrestin 0% and Chronic BCR inh 7%.
Screening COc1cc(SSc2cc(OC)cc([N+](=O)[O-])c2N)c(N)c([N+](=O)[O-])c1 returned Menin-MLL FL inh inconclusive, PTAP TSG101 blk -3%, CXXC DNA block 4%, Menin-MLL TR inh inconclusive, B2AR arrestin 14µM* and Chronic BCR inh inconclusive.
Screening N#CC12COC3(CCCCC3C1(C#N)C#N)OC2=N (configuration not stated) returned Menin-MLL FL inh inconclusive, PTAP TSG101 blk 0%, CXXC DNA block 0%, B2AR arrestin 0% and Chronic BCR inh 3%.
Screening O=S1(=O)C=C(Sc2nc3cc(Cl)ccc3o2)c2ccccc21 returned Menin-MLL FL inh 6, PTAP TSG101 blk 2%, CXXC DNA block 13%, Menin-MLL TR inh -22%, B2AR arrestin 5% and Chronic BCR inh 6.3µM*.
CCOc1cccc(CNc2ccc(O)cc2)c1OCc1ccc(Cl)cc1 was read as Menin-MLL FL inh -1, PTAP TSG101 blk -1%, CXXC DNA block -1%, Menin-MLL TR inh 32µM*, B2AR arrestin inconclusive and Chronic BCR inh 13%.
For O=C(CSc1ncccn1)NCc1ccc2c(c1)OCO2 the results were Menin-MLL FL inh -1, PTAP TSG101 blk 0%, CXXC DNA block 34%, Menin-MLL TR inh 9%, B2AR arrestin 0% and Chronic BCR inh 7%.
Screening CCC(NC(C)C)C(O)c1ccc(O)c(O)c1 (configuration not stated) returned Menin-MLL FL inh -3, PTAP TSG101 blk 0%, CXXC DNA block -4%, Menin-MLL TR inh 0%, B2AR arrestin 3.2µM* and Chronic BCR inh -19%.
`COc1cccc(Nc2nc(-c3cccc(N4C(=O)c5ccccc5C4=O)c3)cs2)c1` gave Menin-MLL FL inh 2, PTAP TSG101 blk 4%, CXXC DNA block 33%, Menin-MLL TR inh 14µM*, B2AR arrestin 0% and Chronic BCR inh 9%.
Screening Oc1ccc(NCc2ccccc2OCc2ccccc2F)cc1 returned Menin-MLL FL inh 4, PTAP TSG101 blk -1%, CXXC DNA block -13%, Menin-MLL TR inh inconclusive, B2AR arrestin 6% and Chronic BCR inh inconclusive.
`COc1ccccc1-c1csc(NC(=O)c2cc(-c3cccs3)nc3ccccc23)n1` gave Menin-MLL FL inh 7, PTAP TSG101 blk -3%, CXXC DNA block 11%, Menin-MLL TR inh 8.9µM*, B2AR arrestin 0% and Chronic BCR inh -9%.
`CC1C/C(=N\NC(N)=S)c2cc(Cl)ccc2S1` (configuration not stated) gave Menin-MLL FL inh 3, PTAP TSG101 blk 2%, CXXC DNA block -8%, B2AR arrestin 6.3µM* and Chronic BCR inh inconclusive.
For CCOc1ccccc1-n1nnnc1SCC(=O)Nc1cc2oc3ccccc3c2cc1OC the results were Menin-MLL FL inh 6, PTAP TSG101 blk -12%, CXXC DNA block 33%, Menin-MLL TR inh 10µM*, B2AR arrestin -1% and Chronic BCR inh 8%.
Screening Cc1cc(NC(=O)CSc2nc3cc(Cl)ccc3o2)no1 returned PTAP TSG101 blk 0%, CXXC DNA block 0%, B2AR arrestin 0% and Chronic BCR inh 1%.
Screening CC(C)(C)NNC(=S)Nc1cccc(C(F)(F)F)c1 returned Menin-MLL FL inh -6, PTAP TSG101 blk 0%, CXXC DNA block 1%, B2AR arrestin inconclusive and Chronic BCR inh 7.9µM*.
CCN1CCCC1CNC(=O)c1cc2c(OC)cccc2[nH]1 (configuration not stated) was read as Menin-MLL FL inh -3, PTAP TSG101 blk -1%, CXXC DNA block inconclusive, Menin-MLL TR inh 11%, B2AR arrestin -1% and Chronic BCR inh inconclusive.
For Cc1ccc(S(=O)(=O)CNC(=S)c2ccc3ccccc3c2)cc1 the results were Menin-MLL FL inh -2, PTAP TSG101 blk -3%, CXXC DNA block 1%, Menin-MLL TR inh 11%, B2AR arrestin inconclusive and Chronic BCR inh inconclusive.
`Cc1nn(-c2cc(N3CCCC3)ccc2[N+](=O)[O-])c(=O)c2ccccc12` gave Menin-MLL FL inh 4, PTAP TSG101 blk 2%, CXXC DNA block 1%, Menin-MLL TR inh 2%, B2AR arrestin 1% and Chronic BCR inh 7%.
For CCn1c(C)nc2cc(-c3nc4n(n3)Cc3ccccc3-4)ccc21 the results were Menin-MLL FL inh 1, PTAP TSG101 blk -10%, CXXC DNA block -9%, Menin-MLL TR inh 28µM*, B2AR arrestin -2% and Chronic BCR inh inconclusive.
For Cc1cc(N2CCCC2)ccc1/C=C1/C(=O)N(C)C(=S)N1C the results were Menin-MLL FL inh inconclusive, PTAP TSG101 blk 1%, CXXC DNA block inconclusive, Menin-MLL TR inh 22µM*, B2AR arrestin 6% and Chronic BCR inh 5%.
O=C(Oc1ccc(F)cc1)c1cccnc1 was read as Menin-MLL FL inh -11, PTAP TSG101 blk -3%, CXXC DNA block 81%, Menin-MLL TR inh -47%, B2AR arrestin 0% and Chronic BCR inh inconclusive.
`CC/C(Cc1ccccc1)=N/NC(=O)CNC(=O)c1ccc(Cl)cc1Cl` gave Menin-MLL FL inh -2, PTAP TSG101 blk -3%, CXXC DNA block -11%, Menin-MLL TR inh inconclusive, B2AR arrestin 0% and Chronic BCR inh -15%.

Bioassay records as filed in PubChem BioAssay.
